# Records with an inconclusive call do not appear. Unmarked numbers belong to inactive results. Calls of active or inactive are those of the source. Calls follow the shape of the dose curve; as a rule, active = well fitted inhibition curve with a large enough effect; inconclusive = small, poorly fitted or top-dose-only effect, or effect the other way; inactive = no such curve, though single readings can be large or run the other way.
# Assay: Confirmation Concentration-Response Assay for lipid storage modulators: for probe SAR
# Conditions: Drosophila S3 cells, BODIPY lipid droplet fluorescence, 18-24 h; series mostly up to 46.1 µM; activity change, negative = lipid storage inhibition: at the top concentration
# From the text: NIH Molecular Libraries Probe Production Centers Network [MLPCN] NIH Chemical Genomics Center [NCGC] MLPCN Grant: 1 R03 MH085686-01 Assay Submitter (PI): Beller, Mathias; Max-Planck-Institut fur Biophysikalische Chemie NCGC Assay Overview: Storing lipids as a reservoir for energy or the anabolism of elementary metabolites is a common feature of probably all cells and is conserved from bacteria to humans. The universal cellular lipid storage organelle is the so-called lipid storage droplet (LD). Although ubiquitous, LDs share a simple structure composed of a hydrophobic core that harbors the storage lipids, which is shielded by a droplet-specific phospholipid monolayer to which proteins are attached. The current model of LD biogenesis involves an incorporation of the lipid core into the membrane leaflets of the endoplasmic reticulum (ER) followed by a subsequent budding-like maturation of a LD, which ultimately pinches off. Once released, LD volume can increase by localized lipogenesis or fusion of existing droplets. Storage lipids are re-mobilized enzymatically by lipase activity. Lipase regulation in the adipocyte is heavily studied and involves multiple components including catecholamine signaling, the LD-associated proteins Perilipin and comparative gene identification-58 (CGI-58) and at least two lipases named hormone sensitive lipase (HSL) and adipocyte triglyceride lipase (ATGL). LD regulation outside of the adipocyte is poorly understood and only few components are known. However, there is an urgent need to learn more about ectopic fat depots as mislocalized storage of lipids, for example in the liver or muscle, is an eminent health problem associated with insulin resistance or the metabolic syndrome. We developed a laser-scanning cytometer assay to enable 1,536-well screening and combined the results of the small molecules screen with an RNAi database based on lipid storage.
# We dispensed 4 uL of cells at 1.25 x 10^6 cells/mL into LoBase Aurora COC 1,536-well plates (black walled, clear bottom) with a bottle-valve solenoid-based dispenser (Aurora) to obtain 5,000 cells/well. Triacsin C (Sigma-Aldrich T-4540), an inhibitor of long-chain fatty acyl CoA synthetase that blocks synthesis of triglycerides, was used as a positive control for lipid under-storage. […] Fluorescence was detected by excitation of the fluorophores with a 488-nm laser on an Acumen Explorer (TTP Lab Tech). […] Cells were detected using channel 3 (575- 640 nm) with 5-um width and 100-um depth filters. The ratio of the total intensity in PMT channel 1 over total intensity of channel 3 was also calculated. […]
SMILES,Potency,"activity change, negative = lipid storage inhibition"
CCC/C=C/C/C=C/C=C/C=N/NN=O,791 nM (active),
CCOC(=O)C1CCN(C(=O)C2(NC(=O)Nc3ccccc3Cl)CCCC2)CC1,787 nM (active),
CCOc1ccc(CCNC(=O)c2cc3sccc3n2Cc2ccc(F)cc2F)cc1OCC,56 nM (active),
CCOc1ccc(CCNC(=O)c2ccccc2)cc1OCC,,32.2%

# — PubChem BioAssay AID488913 (National Center for Advancing Translational Sciences (NCATS), 2010)
